The text below walks through data of PubChem BioAssay (NCATS).

The structures appear in SMILES notation. Results filed as inconclusive are left out. Active and inactive are the calls of the source. Calls follow the shape of the dose curve; as a rule, active = well fitted curve in the direction sought with a large enough effect; inconclusive = small, poorly fitted or top-dose-only effect, or another doubt; inactive = no such curve, though single readings can be large; an effect the other way counts as inactive or inconclusive.

Assay [1] is described as follows: qHTS of pediatric cancer cell lines to identify multiple opportunities for drug repurposing: Primary screen for Saos-2 cells (AID 1347097). Also: nearly all actives have a fitted effect of over 40% in size. Summed up:
(§1)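 Primary screen of approved and investigational compounds on cells in growth media at 37 degrees C, 5% CO2. MIPE set at 11-point and NPC set at 8-point dilutions; viability scored by ATP-based luminescence at 48 hours.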
In general terms: In qHTS, concentration-response curves come from the screen itself.

Assay [2] is described as follows: qHTS of pediatric cancer cell lines to identify multiple opportunities for drug repurposing: Primary screen for BT-12 cells (AID 1347101). Also: nearly all actives have a fitted effect of over 25% in size. Summed up:
(§2)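 Cells (500-1,000/well) rested 5 h, then received compounds for 48 h; metabolically active cells were measured by CellTiter-Glo luminescence. Final concentrations spanned up to 46 µM (MIPE, 11-point) or 0.59 nM-46 µM (NPC, 8-point) in primary screens, 11-point in follow-ups.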

The nature of assay [3]: qHTS of pediatric cancer cell lines to identify multiple opportunities for drug repurposing: Primary screen for OHS-50 cells (AID 1347103). Also: nearly all actives have a fitted effect of over 40% in size. Summed up: as §2
Assay [4] is described as follows: qHTS of pediatric cancer cell lines to identify multiple opportunities for drug repurposing: Primary screen for RD cells (AID 1347104). Also: nearly all actives have a fitted effect of over 55% in size. Put shortly: as §1
Assay [5] is described as follows: qHTS of pediatric cancer cell lines to identify multiple opportunities for drug repurposing: Primary screen for Rh30 cells (AID 1347107). Also: nearly all actives have a fitted effect of over 75% in size. Put shortly: as §2
The nature of assay [6]: qHTS of pediatric cancer cell lines to identify multiple opportunities for drug repurposing: Primary screen for Rh41 cells (AID 1347108). Also: nearly all actives have a fitted effect of over 70% in size. Put shortly: as §1
The nature of assay [7]: qHTS of pediatric cancer cell lines to identify multiple opportunities for drug repurposing: Confirmatory screen for NB1643 cells (AID 1347109). Also: nearly all actives have a fitted effect of over 45% in size. Summed up: as §2
Assay [8] in a line: qHTS of pediatric cancer cell lines to identify multiple opportunities for drug repurposing: Confirmatory screen for A673 cells (AID 1347110).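 Also: cells exposed to compound for 48 h before the viability read; nearly all actives have a fitted effect of over 65% in size.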 Put shortly: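 A673 cells at 500-1,000 cells/well were dosed 5 h after plating, in dilution series up to 46 uM final; primary runs used 8 or 11 points and confirmatory runs used 11 points. Viability was read by CellTiter-Glo luminescence after 48 h, against DMSO and 2.3 uM bortezomib controls.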

Assay [9] in a line: qHTS of pediatric cancer cell lines to identify multiple opportunities for drug repurposing: Confirmatory screen for SK-N-MC cells (AID 1347111).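 Also: cells exposed to compound for 48 h before the readout; nearly all actives have a fitted effect of over 70% in size.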 Put shortly:
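Seed 500-1,000 cells/well; rest 5 h at 37 degrees C. Pin-transfer compounds, 11-point titration. Incubate 48 h. Add CellTiter-Glo, 15 min RT, read luminescence.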

The nature of assay [10]: qHTS of pediatric cancer cell lines to identify multiple opportunities for drug repurposing: Confirmatory screen for BT-12 cells (AID 1347112). Also: nearly all actives have a fitted effect of over 55% in size. Summed up: as §2
The nature of assay [11]: qHTS of pediatric cancer cell lines to identify multiple opportunities for drug repurposing: Confirmatory screen for LAN-5 cells (AID 1347113). Also: nearly all actives have a fitted effect of over 65% in size. Put shortly:
as §2

Assay [12] can be described thus: qHTS of pediatric cancer cell lines to identify multiple opportunities for drug repurposing: Confirmatory screen for NB-EBc1 cells (AID 1347115).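 Also: cells exposed to compound for 48 h before the viability read; nearly all actives have a fitted effect of over 45% in size.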 Put shortly: as §2
Assay [13] is described as follows: qHTS of pediatric cancer cell lines to identify multiple opportunities for drug repurposing: Confirmatory screen for SJ-GBM2 cells (AID 1347116). Also: nearly all actives have a fitted effect of over 60% in size. Put shortly: (§3)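 Viability measured as metabolically active cells via CellTiter-Glo luminescence following 48 hours of compound exposure, 11-point dilutions in confirmatory testing. 500-1,000 cells/well plated 5 hours before dosing; controls were DMSO and 2.3 µM bortezomib.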

Assay [14] is described as follows: qHTS of pediatric cancer cell lines to identify multiple opportunities for drug repurposing: Primary screen for LAN-5 cells (AID 1347100). Summed up: as §2
Assay [15] is described as follows: qHTS of pediatric cancer cell lines to identify multiple opportunities for drug repurposing: Primary screen for Rh18 cells (AID 1347102). Also: nearly all actives have a fitted effect of over 65% in size. Put shortly: as §2
The nature of assay [16]: qHTS of pediatric cancer cell lines to identify multiple opportunities for drug repurposing: Confirmatory screen for DAOY cells (AID 1347114). Also: nearly all actives have a fitted effect of over 65% in size. Put shortly:
as §3

The nature of assay [17]: qHTS of pediatric cancer cell lines to identify multiple opportunities for drug repurposing: Primary screen for MG 63 (6-TG R) cells (AID 1347105). Also: nearly all actives have a fitted effect of over 50% in size. Put shortly:
as §1

The nature of assay [18]: qHTS of pediatric cancer cell lines to identify multiple opportunities for drug repurposing: Primary screen for control Hh wild type fibroblast cells (AID 1347106). Also: nearly all actives have a fitted effect of over 55% in size. Summed up:
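Viability after 48 h compound treatment at 37C, 500-1,000 cells/well, read as ATP luminescence with CellTiter-Glo. Primary screens used 11-point (MIPE, 0.78 nM-46 µM) or 8-point (NPC, 0.59 nM-46 µM) final concentrations; follow-up screens used 11-point dilutions.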

Assay [19] in a line: qHTS of pediatric cancer cell lines to identify multiple opportunities for drug repurposing: Primary screen for NB1643 cells (AID 1347099). Also: nearly all actives have a fitted effect of over 50% in size. Summed up:
as §1

Assay [20] in a line: qHTS of pediatric cancer cell lines to identify multiple opportunities for drug repurposing: Primary screen for SK-N-SH cells (AID 1347098). Also: nearly all actives have a fitted effect of over 65% in size. Summed up:
as §2
Potency is read from the fitted curve at half-maximal effect.

Turning to `OCCCNc1cc(-c2ccnc(Nc3cccc(Cl)c3)n2)ccn1`, the Potency was 0.148 µM (active) in assay [1]; 0.193 µM (active) in [2]; 0.153 µM (active) in assay [3]; 0.235 µM (active) in assay [4]; 0.235 µM (active) in [6]; 0.104 µM (active) in [7]. The Potency in assay [8] was 0.0928 µM (active); in [9] it was 0.261 µM (active); in [10], 0.329 µM (active); in [11] it was 0.261 µM (active); in assay [13] it was 0.369 µM (active). In addition, the Potency entry in assay [5] and in assay [12] was “inactive” each time.

On to `Cc1cc(C(=O)N2CCN(c3cccc(Cl)c3)CC2)n(-c2ccccc2)n1`, for which the Potency in assay [1] is 0.118 µM (active); in assay [14], 0.743 µM (active); in assay [2], 6.85 µM (active); in [6], 2.35 µM (active); in assay [9], 2.61 µM (active); in assay [16], 0.928 µM (active). For the same compound, the Potency entry in assay [15] and in [5] was “inactive” in each case.

Take `COc1ccc(C(=O)CC2(O)C(=O)Nc3c(Cl)ccc(Cl)c32)cc1` (stereo not given): the Potency is 2.09 µM (active) in assay [1]; 1.32 µM (active) in [14]; 3.43 µM (active) in [2]; 4.32 µM (active) in assay [3]; 5.9 µM (active) in assay [4]; 3.72 µM (active) in [17]. For the same compound, in [6], the Potency was 3.72 µM (active). Further, the Potency entry in assay [5] is “inactive”.

In the case of `CC(C)CC(=O)Nc1n[nH]c2c1CN(C(=O)C1CCN(C)CC1)C2(C)C`, the Potency is 5.26 µM (active) in assay [1]; 2.43 µM (active) in [2]; 3.43 µM (active) in assay [3]; 2.35 µM (active) in assay [4]; 3.72 µM (active) in [6]; 1.04 µM (active) in assay [8]. For the same compound, the Potency in assay [10] is 2.93 µM (active). The Potency entry in assay [15], in assay [5] and in [7] was “inactive” each time.

With `O=C(O)[C@H](Cc1c[nH]c2ccccc12)N1C(=O)c2ccccc2C1=O`, the Potency entry in assay [1], in [14], in assay [2], in [15], in assay [4] and in assay [17] was “inactive” throughout. Moreover, the Potency result in assay [18], in [5] and in assay [6] was “inactive” throughout.

In the case of `Nc1ccn([C@@H]2O[C@H](CO)[C@H](O)C2(F)F)c(=O)n1`, the Potency in assay [1] was 3.72 µM (active); in [19] it was 0.469 µM (active); in [14], 0.0935 µM (active); in assay [8], 0.0585 µM (active). The Potency result in assay [15], in [18], in [5] and in assay [6] was “inactive” throughout.

On to `CC(C)c1ccccc1Cc1cc(C(=O)Nc2ccc(S(=O)(=O)c3ccccc3C(C)(C)C)cc2)c(O)c(O)c1O`, for which the Potency in [1] is 26.4 µM (active); in [14], 23.5 µM (active); in [2], 21.7 µM (active); in assay [15], 18.7 µM (active); in assay [3], 24.3 µM (active); in assay [6], 18.7 µM (active). In assay [18], the Potency result was “inactive”.

With `COc1ccc2c(OCc3nnc4ccc(-c5ccccc5)nn34)ccnc2c1`, the Potency entry in assay [20], in [19], in [14], in assay [2], in [15] and in [3] was “inactive” in each case. Besides, the Potency entry in assay [4], in assay [17], in assay [18] and in assay [5] was “inactive” each time.

As for `C[C@@H]1COC(Nc2ccc3ncnc(Nc4ccc(OCc5nccs5)c(Cl)c4)c3c2)=N1`, the Potency in assay [1] is 29.6 µM (active); in assay [19], 4.69 µM (active); in assay [14], 16.6 µM (active); in assay [2], 24.3 µM (active); in assay [3], 21.7 µM (active); in assay [4], 14.8 µM (active).

Regarding `Cc1ccc(C(N)=O)cc1Nc1nccc(-c2cn(C(C)C)c3cnccc23)n1`, the Potency is 4.69 µM (active) in assay [1]; 6.85 µM (active) in [2]; 9.68 µM (active) in [3]; 16.6 µM (active) in [4]; 18.7 µM (active) in [6]; 9.55 µM (active) in assay [8]. In addition, the Potency in [9] was 7.59 µM (active); in assay [10] it was 13.5 µM (active); in assay [11], 8.51 µM (active); in assay [16] it was 13.5 µM (active); in [13], 21.4 µM (active). Besides, the Potency result in assay [19], in assay [15] and in assay [18] was “inactive” each time.

For `NC(=O)c1cccc2cn(-c3ccc([C@@H]4CCCNC4)cc3)nc12`, the Potency entry in [20], in assay [2], in assay [15], in assay [17], in [18] and in [5] was “inactive” in each case. Also, the Potency result in assay [6], in assay [10] and in [13] was “inactive” each time. The Potency in assay [19] was 20.9 µM (active); in [14], 11.8 µM (active); in assay [8] it was 5.22 µM (active); in [9], 2.08 µM (active).

Regarding `O=C(Nc1cn[nH]c1-c1nc2ccc(CN3CCOCC3)cc2[nH]1)NC1CC1`, the Potency in assay [20] is 0.242 µM (active); in assay [19], 5.26 µM (active); in assay [14], 0.0105 µM (active); in assay [2] it was 7.69 µM (active); in assay [15], 0.935 µM (active); in assay [3], 1.53 µM (active). The Potency in assay [4] was 5.9 µM (active); in assay [17] it was 7.43 µM (active); in assay [18], 10.5 µM (active); in [6] it was 4.69 µM (active); in assay [9], 1.65 µM (active). In addition, the Potency result in assay [5], in assay [10], in [11], in assay [16] and in [12] was “inactive” in each case.

For `c1cc(-c2cnn3cc(-c4ccc(OCCN5CCCCC5)cc4)cnc23)ccn1`, the Potency in assay [20] is 21.5 µM (active); in [19] it was 3.72 µM (active); in assay [14] it was 9.35 µM (active); in assay [2], 24.3 µM (active); in assay [15], 20.9 µM (active); in assay [3] it was 9.68 µM (active). The Potency in assay [4] was 18.7 µM (active); in assay [17] it was 18.7 µM (active); in [5], 18.7 µM (active); in assay [6] it was 9.35 µM (active).

In the case of `CNC(=O)c1ccccc1Nc1nc(Nc2ccc(N3CCOCC3)cc2OC)ncc1Cl`, the Potency in assay [20] is 6.07 µM (active); in assay [19], 0.332 µM (active); in assay [14], 0.264 µM (active); in [15] it was 5.9 µM (active); in [3], 0.306 µM (active); in assay [4], 0.469 µM (active). Further, the Potency in [17] is 0.935 µM (active); in assay [5], 1.32 µM (active); in [6], 0.935 µM (active); in assay [7], 0.369 µM (active); in [8] it was 1.04 µM (active); in assay [9], 0.737 µM (active). In addition, the Potency was 0.414 µM (active) in [11], 8.27 µM (active) in assay [12] and 9.27 µM (active) in assay [13].

As to `CCCn1c(=O)c2[nH]c(-c3cnn(Cc4cccc(C(F)(F)F)c4)c3)nc2n(CC)c1=O`, the Potency entry in assay [20], in assay [19], in assay [14], in assay [15], in assay [4] and in assay [18] was “inactive” throughout. Besides, the Potency entry in assay [5] and in [6] was “inactive” in each case.
